Data taken from article PMC4336329 (PLoS ONE, 2015).
Hit rate of the full screen: of about 310,000 compounds, about 2,200 (0.71%) showed an effect of 50% or more. The effect is printed as a negative number. The sample holds strong results, similar compounds and a random draw of the others, so the mix is not that of the screen.

Biological target: human ether-à-go-go-related gene (hERG) potassium channel (human, UniProt Q12809)
Assay: primary screen, population patch clamp on CHO cells stably expressing hERG; higher = less effect of the substance

Sequence of human ether-à-go-go-related gene (hERG) potassium channel (Q12809 whole entry, looked up): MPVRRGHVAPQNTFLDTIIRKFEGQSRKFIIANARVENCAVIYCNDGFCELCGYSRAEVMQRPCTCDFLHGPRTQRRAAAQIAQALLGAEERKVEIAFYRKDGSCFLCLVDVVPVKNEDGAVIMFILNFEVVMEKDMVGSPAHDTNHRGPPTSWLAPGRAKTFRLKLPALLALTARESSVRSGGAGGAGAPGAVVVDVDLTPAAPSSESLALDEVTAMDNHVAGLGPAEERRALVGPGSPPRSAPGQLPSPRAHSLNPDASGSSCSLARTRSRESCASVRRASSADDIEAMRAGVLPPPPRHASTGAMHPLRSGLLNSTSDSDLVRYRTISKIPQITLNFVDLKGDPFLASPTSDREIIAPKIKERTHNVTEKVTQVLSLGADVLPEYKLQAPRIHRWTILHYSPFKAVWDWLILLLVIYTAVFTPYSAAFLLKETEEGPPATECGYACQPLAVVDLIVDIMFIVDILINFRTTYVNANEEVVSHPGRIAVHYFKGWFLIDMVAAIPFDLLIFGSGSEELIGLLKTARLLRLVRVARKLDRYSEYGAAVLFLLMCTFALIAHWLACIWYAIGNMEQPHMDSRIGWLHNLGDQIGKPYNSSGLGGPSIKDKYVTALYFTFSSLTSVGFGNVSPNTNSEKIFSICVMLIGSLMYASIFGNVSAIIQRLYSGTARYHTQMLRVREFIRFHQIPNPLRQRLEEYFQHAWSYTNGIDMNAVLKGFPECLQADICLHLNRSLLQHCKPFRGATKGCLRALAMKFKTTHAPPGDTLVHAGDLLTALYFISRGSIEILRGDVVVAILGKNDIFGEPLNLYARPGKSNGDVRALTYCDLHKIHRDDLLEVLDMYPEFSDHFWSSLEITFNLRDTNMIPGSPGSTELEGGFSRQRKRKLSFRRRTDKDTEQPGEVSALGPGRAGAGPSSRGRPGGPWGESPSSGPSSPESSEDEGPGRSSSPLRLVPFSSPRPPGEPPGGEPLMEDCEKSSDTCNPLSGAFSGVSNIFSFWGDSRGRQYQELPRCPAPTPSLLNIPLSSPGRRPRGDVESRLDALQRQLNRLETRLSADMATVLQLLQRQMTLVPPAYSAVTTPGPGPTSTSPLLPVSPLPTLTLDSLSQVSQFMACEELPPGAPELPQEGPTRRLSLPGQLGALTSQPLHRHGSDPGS

| SMILES | hERG current change (%, negative = inhibition) at 1uM [%] |
| --- | --- |
| COC(=O)c1ccc(-c2nc(CN3CCCN(C(=O)c4ccco4)CC3)c(C)o2)cc1 | -15 |
| COc1ccccc1C(=O)Nc1c2c(nn1-c1cccc(C)c1C)CS(=O)C2 (centres unmarked) | -3.22 |
| CN1CCN(c2ccc(Cl)cc2NC(=O)CC2OC(=O)c3ccccc32)CC1 (centres unmarked) | -61.2 |
| COc1ccc(S(=O)(=O)N(C)CC(=O)Nc2ccccc2SC)cc1Cl | 11.6 |
| CS(=O)(=O)O.O.Oc1ccc2c3c1O[C@H]1c4oc5ccccc5c4C[C@@]4(O)[C@@H](C2)N(CC2CC2)CC[C@]314 | -68.1 |
| Cl.OC(CN1C2=NCCCN2c2ccccc21)c1ccc(Cl)cc1 (centres unmarked) | -76.2 |
| C=CCn1c(=N)n(CC(O)COc2ccccc2OC)c2ccccc21.Cl (centres unmarked) | -43.5 |
| Cl.O=C(CN1CCCCC1)c1ccc(F)cc1 | 7.09 |
| Cc1cc(NC(=O)CSc2nc3c(c(=O)n2-c2ccc(Br)cc2)SCC3)no1 | 6.41 |
| COc1ccc(C(=O)N/N=C/c2cc(Br)ccc2O)cc1OC | 14.7 |
| Cc1ccc(S(=O)(=O)N2CCN(C(=O)CN3CCCSc4ccccc43)CC2)cc1 | 3.85 |
| COc1ccc(Nc2nc(N)nc(CN3CCN(c4ccccn4)CC3)n2)cc1 | -37.1 |
| CN(C)CCNc1nc2c(c(=O)[nH]c(=O)n2C)n1CC(O)COc1ccc(Cl)cc1Cl (centres unmarked) | -30.6 |
| COc1ccc(N2CCN(C(=O)C3CCCN(S(=O)(=O)c4cccc5cccnc45)C3)CC2)cc1 (centres unmarked) | 5.91 |
| CCCCNC(=S)NNC(=O)c1cc(C2CC2)nc2ccccc12 | 13.2 |
| Cc1ccc(S(=O)(=O)N(C)N=O)cc1 | 19.1 |
| N=c1c2c(ncn1Cc1ccco1)Oc1cc(O)ccc1C2c1ccccc1 (centres unmarked) | -69.5 |
| COc1ccc(NC(=O)CN2CCN(S(=O)(=O)c3ccc(F)cc3)CC2)cc1Cl | 7.03 |
| O=C(/C=C/c1ccccc1)N1CCCN(C(=O)/C=C/c2ccccc2)CC1 | -44 |
| Cc1ccccc1CN(C)CC(=O)Nc1ccccc1-c1ccccc1 | -9.53 |
| O=C(O)Cn1nc2c3c(cccc3c1=O)-c1ccccc1-2 | 8.49 |
| Cc1cc(C)c(CN2CCC(n3nccc3NC(=O)C3CCCC3)CC2)cc1C | -26.4 |
| COc1ccccc1C1CCN(Cc2ccc(Cl)c(Cl)c2)CC1 | 10.4 |
| COc1ccc(NC(=O)c2cc([N+](=O)[O-])ccc2NC(=O)CNC2CCCCC2C)c(OC)c1 (centres unmarked) | -78.8 |

| SMILES | hERG current change (%, negative = inhibition) at 1uM [%] |
| --- | --- |
| Cc1cc(C)c[n+](-c2nc3ccccc3nc2[N-]S(=O)(=O)c2cccs2)c1 | 2.45 |
| COc1ccc(Nc2nc(N)nc(CN3CCc4ccccc4C3)n2)cc1 | -23.3 |
| COc1ccc(CN2CCC(n3nccc3NC(=O)CCOc3ccccc3)CC2)cc1C | -16.2 |
| Cc1c(CN(C)C)c2c(n1Cc1ccccc1)C(=O)c1ccccc1-2.Cl | -79 |
| CC1(C)NC(=O)N(CC(=O)N2CCN(c3ccc([N+](=O)[O-])cc3)CC2)C1=O | -29.1 |
| Cc1[nH]n(-c2ccc([N+](=O)[O-])cc2)c(=O)c1C=NCCN1CCN(C(=O)C(C)C)CC1 | -19.5 |
| COc1cc(C(=O)N[C@@H](C)C(=O)N2CCC3(CC2)NCCc2[nH]cnc23)cc(OC)c1OC | 15.3 |
| C/C(=N\O)C(C)(C)Nc1ccc(Cl)cc1 | 10.9 |
| O=C(NCCCN1CCCC1)c1ccc(CSCc2cccc(Cl)c2)o1 | -30.4 |
| COc1ccc(CN2CCN(c3ccccn3)CC2)c(OC)c1C.O=C(O)C(=O)O | 5.42 |
| CCCCCCC(=O)Nc1ccc(Cl)cn1 | 12.1 |
| Cc1ccc(S(=O)(=O)N2CCC(C(=O)N3CCC3)CC2)cc1 | 11.3 |
| COc1cc(SC)ccc1C(=O)OCC(=O)NC1CCCC1 | 9.49 |
| CCCOc1ccc(C(O)(CCC)CCN2CCCCC2)cc1 (centres unmarked) | -25.4 |
| Cl.NCCCCC(=O)O | 11.5 |
| O=C(Cn1c2c(sc1=O)C1c3ccccc3OCC1CS2)Nc1ccc(Cl)cc1 (centres unmarked) | 9.64 |
| Cc1ccc(Cl)cc1S(=O)(=O)N1CCC(C(=O)NC2CCN(Cc3ccccc3)CC2)CC1 | -66.1 |
| CS(=O)(=O)Nc1ccc(C2=NN(C(=O)c3ccco3)C(c3ccc(F)cc3)C2)cc1 (centres unmarked) | -44.7 |
| Cc1ccnc(NC(=O)Cn2cc([N+](=O)[O-])cn2)c1 | 10.4 |
| Cc1nonc1C1CCCN1C(=O)c1cc(COc2ccc(F)cc2Cl)on1 (centres unmarked) | 8.74 |
| CN(CC1CCCN(CCc2ccc(Cl)cc2)C1)C(=O)C(=O)c1ccco1 (centres unmarked) | -72.5 |
| CC1CC(C)CN(C(=S)SCc2nc(N)nc(Nc3ccccc3)n2)C1 (centres unmarked) | 7.72 |
| Cc1ccc2c(c1)NC(=O)C(CC(=O)NCCCN1CCCCC1)O2 (centres unmarked) | 6.37 |
| COc1ccccc1CNC(=O)CSc1nc2ccccc2c(=O)n1CCCN1CCOCC1 | -6.17 |

| SMILES | hERG current change (%, negative = inhibition) at 1uM [%] |
| --- | --- |
| CC(=O)N=c1c(C#N)cc2c(=O)n3cccc(C)c3nc2n1CCCOC(C)C | -13.3 |
| CCOc1ccc(-c2c(C)n(-c3ccc(OCC)cc3)c3[n+]2CCCCC3)cc1.[O-][Cl+3]([O-])([O-])[O-] | -50.8 |
| CCOc1ccccc1C(=O)NC(C)c1ccc(-n2ccnc2)cc1 (centres unmarked) | -34.8 |
| COc1ccc(Cn2c(=N)c(C(=O)NCC3CCCO3)cc3c(=O)n4ccccc4nc32)cc1 (centres unmarked) | -85 |
| COc1ccc(NC(=O)N2CCC(CO)(CC3CCCCO3)CC2)c(OC)c1 (centres unmarked) | 9.96 |
| CCn1cc(C(=O)NCCCN2CCCCCC2)c(=O)c2cc(S(=O)(=O)N3CCc4ccccc4C3)ccc21 | -24.5 |
| O=C(O)C(=O)O.O=[N+]([O-])c1ccc(S(=O)(=O)N2CCN(Cc3ccco3)CC2)cc1 | 18.9 |
| COc1ccc(C2c3ccc(O)cc3Oc3ncn4nc(-c5ccccn5)nc4c32)cc1OC (centres unmarked) | -50.1 |
| Cc1ccc2nc3nc(NCC4CCCO4)c(C(=O)NC4CCCC4)cc3c(=O)n2c1 (centres unmarked) | -83.8 |
| O=c1c2cn[nH]c2[nH]c(=S)n1-c1ccccc1 | 14.3 |
| O=C(COc1ccc(-n2cnnn2)cc1)N1CCN(c2ccc(F)cc2)CC1 | -60.3 |
| Oc1ccc(N2CCN(c3ccnc4cc(Cl)ccc34)CC2)cc1 | 5.36 |
| Fc1ccc(-n2cc(CNCCc3ccccn3)c(-c3ccccc3Cl)n2)cc1 | -78.2 |
| Cc1oc(-c2ccc(Cl)cc2)nc1CN1CCCC(C(=O)NCc2ccco2)C1 (centres unmarked) | -56.4 |
| CC(C)n1cnc2c(NCc3ccccc3)nc(NCc3ccccc3)nc21 | 10.4 |
| CCNS(=O)(=O)c1ccc(CCC(=O)N2CCN(c3cc(Cl)ccc3C)CC2)cc1 | 12.4 |
| CCOCCCNC(=O)CN(Cc1ccc(Cl)cc1)S(C)(=O)=O | 8.42 |
| CC(NC(=O)CSCc1ccc(Br)cc1)c1ccccc1 (centres unmarked) | 9.08 |
| CC(C)c1c(C(=O)N/N=C/c2ccccc2C(=O)O)nnn1-c1nonc1N | 7.36 |
| O=C(CCN1CCN(C/C=C/c2ccccc2)CC1)Nc1ccccc1 | -79 |
| CCNC(=S)N1CCN(Cc2ccccc2)CC1.O=C(O)C(=O)O | -7.37 |
| CCOc1ccccc1CNCCc1ccc2c(c1)OCO2.Cl | 1.75 |
| COc1cc2oc3ccccc3c2cc1N(CC(=O)N(C)C)S(=O)(=O)c1ccccc1 | 0.641 |
| CN(CC(=O)N1CCCCCC1)S(=O)(=O)c1ccc(Br)cc1 | 0.738 |

| SMILES | hERG current change (%, negative = inhibition) at 1uM [%] |
| --- | --- |
| Cc1cc(C)cc(-c2nnc(SCC(=O)c3ccc4c(c3)OCCO4)o2)c1 | 16 |
| C=CCOc1cccc(C2/C(=C(/O)c3ccc(F)cc3)C(=O)C(=O)N2CCN2CCOCC2)c1 (centres unmarked) | 12.9 |
| Cl.O=C(O)CN1C2=NCCCN2c2ccccc21 | 15.8 |
| CSc1nc(SCC(=O)NCc2ccco2)c2c3c(sc2n1)CN(C)CC3 | 4.1 |
| CCOCCCn1c(=NC(=O)c2cccnc2)c(C(=O)OCC)cc2c(=O)n3ccccc3nc21 | -67.8 |
| COc1ccc(OCC(=O)NCCCNC(=O)COc2ccc(OC)cc2)cc1 | 4.68 |
| CN1/C(=C\C=Nc2ccccc2)C(C)(C)c2ccccc21 | -65 |
| O=c1cc(CN2CCN(S(=O)(=O)/C=C/c3ccccc3)CC2)c2ccc(O)cc2o1 | -29.8 |
| CCCOc1ccc(C2=CSC3=NCCN23)cc1Cl | -23.5 |
| COc1cc(/C=N/NC(=O)c2ccccc2)ccc1O | -5.66 |
| COc1ccc(N2C(=O)CC(N3CCN(C4CCc5ccccc5C4)CC3)C2=O)cc1 (centres unmarked) | -37.7 |
| CC(C)C(=O)NC(NC(=S)Nc1ccc(S(N)(=O)=O)cc1)C(Cl)(Cl)Cl (centres unmarked) | 12.7 |
| COCCNc1nc(SCC(=O)N2CCN(c3ccccc3)CC2)nc2ccccc12 | -94.4 |
| Cc1ccc(OCC(=O)NNC(=O)CSc2nnc(-c3ccc(C)cc3)n2C)cc1 | 7.24 |
| CCOC(=O)N1CCN(Cc2cn[nH]c2-c2ccc(-c3ccccc3)cc2)CC1 | 7.03 |
| Cc1csc(SC(C)C(=O)NC2CCCCC2C)n1 (centres unmarked) | 7.18 |
| OCCC1CN(Cc2cccn2-c2ncccn2)CCN1Cc1ccc(F)cc1 (centres unmarked) | -74.7 |
| CCOCCCn1c(=NC(C)=O)c(C(=O)OCC)cc2c(=O)n3ccccc3nc21 | -4.7 |
| Cn1c(CN2CCCCC2)nc2cc(NS(=O)(=O)c3ccc(F)cc3)ccc21 | -21.8 |
| CCCCn1c(=NC(=O)c2ccco2)c(C(=O)OCC)cc2c(=O)n3ccccc3nc21 | -44.1 |
| COc1ccc(OCC(=O)Nc2c(C(=O)N3CCN(C)CC3)oc3ccccc23)cc1 | -15 |
| Cc1cc(=O)n(C)c(=O)n1CCCCOc1cccc([N+](=O)[O-])c1 | 9.25 |
| O=C(COc1ccc(Cl)cc1)N1CCN(Cc2ccc([N+](=O)[O-])cc2)CC1.O=C(O)C(=O)O | -76.4 |
